About 83,000 compounds went through this panel and 20% of them were active in at least one assay; those are over-represented in the sample as a whole.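 Plates (96-well) were seeded with cells, treated with compound at one concentration, and incubated for 48 hours before percent growth was determined.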 Values without a mark were called inactive. Active and inactive are the calls of the source. The calls were made as follows: active = growth percent below 10; inactive = the rest.

The first experiment concerns NCI-H322M lung. Nature of the experiment: NCI-60 one-dose screen, 48 h (100 = growth as untreated, 0 = no growth, -100 = all killed). To be noted: 10 µM unless noted.
Consider `CCNCCNc1cc(-c2ccc(C(F)(F)F)cc2)c(C#N)c2nc3cc(Cl)c(Cl)cc3n12`, for which the growth was -95.4% (active). On to `C=CCN1C(=O)[C@]2(SC1=S)[C@H](c1cccc(Cl)c1)CN(C)[C@]21C(=O)NC2C=CC(Cl)=C[C@H]21` (stereo partly drawn), for which the growth was 87.2%.

In the case of `O=C(/C=C/C12c3ccccc3C(c3ccccc31)C1C(=O)N(c3ccccc3)C(=O)C12)c1ccccc1` (stereo not drawn), the growth was 12.9%.

As to `O=S(=O)(Nc1ccsc1-c1nc(-c2ccccc2)no1)c1cc(Cl)cc(Cl)c1`, the growth is 95.4%.

Consider `CNC1(C#N)CCN(Cc2ccccc2)CC1`, for which the growth was 336%. The same measure, in the same setting: the value for `COc1cc2cc(Oc3ccc(NC(=O)Nc4cc(C(F)(F)F)cc(C(F)(F)F)c4)cc3)c(C)nc2cc1OCCN1CCCCC1` was -87.1% (active); that for `CC(C)n1nc(C#Cc2cccc3cc(-c4cccc(C(F)(F)F)c4)ncc23)c2c(N)ncnc21` was 94.8%; that for `N[C@@H]1CCC[C@H]1NCCCCN1C(=O)c2cccc3cccc(c23)C1=O` was 64.4%. For the compound `CCN(CC)CCOC(=O)N1c2ccccc2Sc2ccccc21`, the growth was 89.7%.

Another experiment deals with HOP-62 NSCLC. Described as above. To be noted: 10 µM unless noted.
With `C=C(C)[C@@H]1CC[C@]2(CNCCO)CC[C@]3(C)[C@H](CC[C@@H]4[C@@]5(C)CCC(N)[C@@](C)(CO)[C@@H]5CC[C@]43C)[C@@H]12` (stereo partly drawn), the growth is -53.7% (active). Still for that read-out and setting: the value for `O=S(=O)(NCCNc1cc(-c2c(-c3cccc(O)c3)nc3sccn23)ccn1)c1ccc(Cl)cc1` was 103%; that for `CC(C)(C)Nc1c(-c2c3ccccc3cc3ccccc23)nc2ccccn12` was 65.1%.

As to `CN(C)CCOC(=O)Nc1ccc(Cl)cc1`, the growth was 88.4%. The same measure, in the same setting: the value for `CCOc1ccc(-c2nc3ccc(-c4nc5ccc(N6CCN(C)CC6)cc5[nH]4)cc3[nH]2)cc1OCC` was 16.7%; that for `N[C@H]1CCC[C@@H]1NCCCCN1C(=O)c2cccc3cccc(c23)C1=O` was 76.2%. On the same count and under the same terms, as for `COc1ccc(/C=C(\C#N)n2nnc3cc(F)c(F)cc32)c(OC)c1OC`, the figure is 82.9%; as for `COc1cc2ccccc2cc1C(=O)NC(=S)Nc1ccc(-c2nc3ccccc3[nH]2)cc1`, 79.9%. Same read-out and setting: the value for `Cc1ccc(/C=C(\C#N)n2nnc3cc(Cl)c(Cl)cc32)cc1` was 33.8%; that for `CC(C)(O)c1cccc(F)c1` was 138%. For the compound `O=C1Nc2ccc(Cl)cc2/C1=N/N=C/c1c[nH]c2ccccc12`, the growth was 80.4%. The same measure, in the same setting: as for `N#Cc1c(-c2ccccc2)nc(SCC2CO2)nc1N1CCOCC1` (stereo not drawn), the figure is 54.3%. `COc1cc2c(cc1OC)-c1ccc3cc4c(cc3c1N(CCCN(C)C)C2)OCO4`: the growth was 38%. Still for that read-out and setting: as for `C=C1C(=O)O[C@H]2[C@H]1CC/C(Cn1cc(CNCCc3c[nH]c4ccc(Cl)cc34)nn1)=C\CC[C@@]1(C)O[C@@H]21`, the figure is 78.7%; as for `C#CC[C@H](N)C(=O)O`, 94.4% [20 µM]. Still for that read-out and setting: as for `O=C(Oc1ccc([N+](=O)[O-])cc1)c1ccc(CBr)cc1`, the figure is 139%; as for `OC(CBr)c1ccnc2ccccc12` (stereo not drawn), 99.1%. On the same count and under the same terms, the value for `CCCNCC(=O)Nc1ccc(C(=O)OC(C)(C)CC)cc1` was 99.7%; that for `CC(=O)c1cc2c(o1)C(=O)c1ccccc1C2=O` was -57.9% (active).

Regarding `CS(=O)(=O)c1ccc(-c2[nH]c3ccc(F)cc3c2/C=N/NC(N)=S)cc1`, the growth was 34.2%. On the same count and under the same terms, as for `CC(C)c1ccc(C(=O)OC(=O)c2ccc(C(C)C)cc2)cc1`, the figure is 86.2%. As to `N=C(N)c1ccc(-c2ccc(-c3ccc(Cl)c(Cl)c3)o2)nc1`, the growth was 5.09% (active).

As for `N#C/C=C(\c1ccc([N+](=O)[O-])cc1)n1nnc2cc(Cl)c(Cl)cc21`, the growth is 31.2%. Same read-out and setting: the value for `CS(=O)(=O)c1ccc(-c2nc3cc(Cl)ccc3n2CC(=O)NO)cc1` was 97.1%. As for `CC(=O)Nc1cccc(C2=CC(c3ccc(C)cc3)n3ncnc3N2)c1` (stereo not drawn), the growth was 101%.

In the case of `CCn1c(Sc2nnc(NC(=O)CCN3CCCC3)s2)nc2c1c(=O)n(C)c(=O)n2C`, the growth was 103%. As to `N#Cc1c(NC(=O)c2cccc(C(F)(F)F)c2)sc2c1CCC(=O)C2`, the growth is 4.66% (active). With `CC(C)(C)c1ccc(C(=O)Nc2sc3c(c2C(N)=O)CCC(=O)C3)cc1`, the growth was 26.5%. The same measure, in the same setting: the value for `CCOC(=O)c1c(C)nc2c(c1N)/C(=C/c1cc(OC)c(OC)c(OC)c1)C(=O)N2c1ccc(OC)cc1` was 128%; that for `Nc1nc(Nc2ccc(Cl)cc2)nn1S(=O)(=O)c1ccc(-c2ccc(F)cc2)cc1` was 84.3%; that for `CCNCCNc1cc(-c2ccc(C(F)(F)F)cc2)c(C#N)c2nc3cc(Cl)c(Cl)cc3n12` was -82.4% (active).

Take `C=CCN1C(=O)[C@]2(SC1=S)[C@H](c1cccc(Cl)c1)CN(C)[C@]21C(=O)NC2C=CC(Cl)=C[C@H]21` (stereo partly drawn): the growth was 63.9%. Still for that read-out and setting: the value for `O=C(/C=C/C12c3ccccc3C(c3ccccc31)C1C(=O)N(c3ccccc3)C(=O)C12)c1ccccc1` (stereo not drawn) was 28.7%.

Take `O=S(=O)(Nc1ccsc1-c1nc(-c2ccccc2)no1)c1cc(Cl)cc(Cl)c1`: the growth was 76.2%. Same read-out and setting: as for `CNC1(C#N)CCN(Cc2ccccc2)CC1`, the figure is 87.2%. Same read-out and setting: the value for `COc1cc2cc(Oc3ccc(NC(=O)Nc4cc(C(F)(F)F)cc(C(F)(F)F)c4)cc3)c(C)nc2cc1OCCN1CCCCC1` was -50% (active); that for `CC(C)n1nc(C#Cc2cccc3cc(-c4cccc(C(F)(F)F)c4)ncc23)c2c(N)ncnc21` was 59.7%; that for `N[C@@H]1CCC[C@H]1NCCCCN1C(=O)c2cccc3cccc(c23)C1=O` was 81.9%. Still for that read-out and setting: the value for `CCN(CC)CCOC(=O)N1c2ccccc2Sc2ccccc21` was 88.7%.

These data come from PubChem BioAssay (NCI).
